Unmarked numbers belong to inactive results. The call rests on the fitted dose curve; in most records, active means well fitted activation curve with a large enough effect in the repeat runs; inconclusive means weak or mixed curves; inactive means flat fitted curve, though single readings scatter.
Experiment: A CellTox Green Cytotoxicity Assay to monitor cytotoxicity in HEK293 cells - 0 hour (AID 1224869); further: nearly all actives have a fitted effect of over 50% in size
Settings: CellTox Green fluorescence; series mostly up to 76.8 µM; cytotoxicity: at the top concentration
Text: National Center for Advancing Translational Sciences [NCATS]
NIH Chemical Genomics Center [NCGC]
U.S. Environmental Protection Agency [EPA]
National Institutes of Environmental Health Sciences [NIEHS]
National Toxicology Program [NTP]
Cell-based models are critical for drug discovery. Determining the natural cytotoxic effects resulting from test compounds is an essential research activity. A CellTox Green Cytotoxicity Assay to monitor cytotoxicity in real time of continues cell culture during 40 hours of the compound treatment was used to screen Tox21 10K library compounds in Hek293 cells. CellTox Green Cytotoxicity Assay is a nonlytic, homogeneous, biofluorescent method to measure cytotoxicity in cell culture after experimental manipulation. The assay system uses a proprietary asymmetric cyanine dye that is excluded from viable cells but preferentially stains the dead cell's DNA. […] Viable cells produce no appreciable increases in fluorescence. Therefore, the fluorescence signal produced by the binding interaction with dead cell DNA is proportional to cytotoxicity.
The mixture of Hek293 cell suspension and reagents were dispensed at 600cells/6 ul/well in 1536-well tissue culture treated black solid bottom plates using a Multidrop dispenser. After the assay plates were incubated at a 37 C/5% CO2 incubator for 5 hours, 23 nL of compounds dissolved in DMSO, positive and negative controls was transferred to the assay plate by a pintool work station. The plates were incubated at 37 C for 40 hours. The fluorescence intensity were measured at 0h, 8h, 16h, 24h, 32h and 40h time points using ViewLux plate reader during compound treatment.
On the % scale 0 is the no-effect control and ±100 the full control effect.

Row | SMILES | cytotoxicity
1 | O=[N+]([O-])c1ccc(Cl)cc1Cl | 1.04%
2 | CCOC(=O)CC(O)(CC(=O)OCC)C(=O)OCC | 1.61%
3 | O=c1c2ccccc2oc2ccccc12 | 0.0637%
4 | C[C@@H](O)[C@H]1C(=O)N2C(C(=O)O)=C(S[C@@H]3CN[C@H](CNS(N)(=O)=O)C3)[C@H](C)[C@H]12 | -5.92% [at 35.3 µM]
5 | COc1cc(CNC(=O)CCCC/C=C/C(C)C)ccc1O | 2.08%
6 | Cc1cc(N)n(-c2ccccc2)n1 | 2.39%
7 | Nc1cccc2c(=O)[nH][nH]c(=O)c12 | -3.46%
8 | Cc1ccc(S(=O)(=O)NC(=O)NC2CCCC2)cc1 | 0.954% [at 35.3 µM]
9 | Cc1ccc2ccccc2c1[N+](=O)[O-] | 4.91%
10 | CC1(C)CC(=O)CC(C)(C)N1 | -5.14%
11 | Cc1cc(C)n(CO)n1 | 3.19%
12 | CCOc1ccccc1O | 1.87%
13 | CC(C)(Cc1c[nH]c2ccccc12)NCC(O)COc1ccccc1C#N (stereo not given) | -8.98% [at 35.3 µM]
14 | C/C(=C(\CCO)SS/C(CCO)=C(\C)N(C=O)Cc1cnc(C)nc1N)N(C=O)Cc1cnc(C)nc1N | -0.147% [at 35.3 µM]
15 | CC(C)CCCCCCCOC(=O)c1ccc(C(=O)OCCCCCCCC(C)C)c(C(=O)OCCCCCCCC(C)C)c1 | 7.25%
16 | c1ccc(CCNc2nc(-c3ccccc3)cs2)cc1 | -1.74% [at 35.3 µM]
17 | CC(CC(C#N)(c1ccccc1)C(C)C)N(C)C (stereo not given) | 2.17% [at 35.3 µM]
18 | CCCCCCC/C=C/C=O | -3.82%
19 | CCOC(C)OCC | 0.56%
20 | CS(C)=O | -0.184%

Row | SMILES | cytotoxicity
21 | O=C(O)c1cccc(C(=O)O)c1C(=O)O | -0.839%
22 | O=C(OCCN1CCOCC1)c1cccnc1Nc1cccc(C(F)(F)F)c1 | -7.96% [at 35.3 µM]
23 | Cc1c(-c2cccnc2)c2ccccc2n1CCCCC(=O)O | -2.71%
24 | N#Cc1ccc(CC(=O)c2cccc(C(F)(F)F)c2)cc1 | 3.51%
25 | CC(C)(O)C(=O)O | -5.22%
26 | O=Cc1ccc(Cl)c([N+](=O)[O-])c1 | 0.392%
27 | S=c1[nH][nH]c(=S)s1 | -4.09%
28 | CC1(COc2ccc(CC3SC(=O)NC3=O)cc2)CCCCC1 (stereo not given) | -0.415% [at 35.3 µM]
29 | Clc1ccccc1-c1nc(-c2ccncc2)no1 | -4.86% [at 35.3 µM]
30 | CCn1nc(Cc2ccccc2)cc1C1CCN(C[C@H]2C[C@H](N(C)[C@@H](C(=O)O)C(C)C)C[C@@H]2c2cccc(F)c2)CC1 | 1.55%
31 | O=C(N[C@@H](Cc1ccccc1)[C@@H](O)C(=O)N1C[C@@H](O)[C@@H](O)C1)c1cc2cc(Cl)ccc2[nH]1 | -3.46%
32 | O=C(O)c1ccccc1-n1cc(C(=O)O)c(=O)c2cc(Nc3c(F)cc(F)cc3Cl)c(Cl)cc21 | 0.439%
33 | O=C(O)c1ccncc1 | -0.197%
34 | CCCOC(C)=O | -12%
35 | CCCCCCCCCCCCSCCOCCO | -3.48% [at 35.3 µM]
36 | N#C[C@@H]1CC(F)(F)CN1C(=O)CNC1CC2CCC(C1)N2c1ncccn1 (stereo not given in full) | -0.901%
37 | C/C=C1\[C@H]2C=C(C)C[C@]1(N)c1ccc(=O)[nH]c1C2 | -0.4% [at 35.3 µM]
38 | O=C(Nc1ccccc1)c1cc([N+](=O)[O-])ccc1Cl | -0.0862%
39 | C1=COCCC1 | -0.247%
40 | CC[C@H](NC(C)C)[C@H](O)c1ccc(O)c2[nH]c(=O)ccc12 | 8.17% [at 35.3 µM]

From PubChem BioAssay (Tox21)
